Screening data: PubChem BioAssay, several laboratories
Hits are enriched below; roughly 1.2% of the tested compounds scored in any of these assays.
ugtP null kill – growth inhibition of ugtP-null S. aureus, primary screen, RN4220 ugtP deletion, OD600. 16 h. growth inhibition, % (no concentration beside the values). 330,000 tested, 0.54% active. AID 1259309, 2017; in the data active means growth inhibition above about 68%;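 further: plate controls were untreated wells for no effect and antibiotic for full effect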
SSB-PriA inh – inhibitors of Klebsiella pneumoniae PriA binding to SSB C-terminal tail, primary screen, biochemical, AlphaScreen. AlphaScreen SSBct-PriA binding, biotinylated peptide. inhibition, % at 33 µM. 430,000 tested, 0.6% active. AID 1272365, 2023; in the data active means inhibition mostly above about 37%, no sharp cut-off; inactive means mostly below about 20%;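 further: plate controls were negative control peptide for no effect and reference peptide for full effect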
BJeLR lethal – MLPCN primary cell-based screen for lethality selective to Ras in HRASV12 cells; 300,000 tested, 0.17% active; BJeLR (HRASV12) viability, CellTiter-Glo ATP luminescence, 48 h; inhibition, % (concentration not given with the values); in the data active means inhibition above about 50%
MazEF act – activators of E. coli MazEF toxin-antitoxin RNase, primary screen, biochemical, fluorescence, uHTS; activation, % at 20 µM; AID 504720, 2011; 350,000 tested, 0.32% active; Endoribonuclease toxin MazF (Escherichia coli (strain K12)), P0AE70; FAM/BHQ RNA-DNA oligo cleavage fluorescence, 5 h; in the data active means activation above about 50%
Target sequence (P0AE70 whole entry, looked up): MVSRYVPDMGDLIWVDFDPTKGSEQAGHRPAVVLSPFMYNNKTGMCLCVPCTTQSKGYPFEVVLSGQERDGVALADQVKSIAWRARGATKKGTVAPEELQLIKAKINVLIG
Sa RN4220 lethal – growth inhibition of S. aureus RN4220, primary screen, OD600 | 16 h | inhibition, % (concentration not given with the values) | 330,000 tested, 0.33% active; in the data active means inhibition above about 85%;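 further: plate controls were untreated cells for no effect and reference antibiotic for full effect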
Active calls of the source: *; . = no result shown; ! = a repeat was not active.

SMILES	ugtP null kill	SSB-PriA inh	BJeLR lethal	MazEF act	Sa RN4220 lethal
O=C(Nc1cccc(F)c1)Nc1ccnn1C1CCN(C(=O)CCN2CCCO2)CC1	5	1	10	2	-1
CC(=O)c1ccc(N2CCN(C(=O)c3ccc(S(=O)(=O)NCc4ccco4)cc3)CC2)cc1	3	-9	.	8	4
Cc1cccc2c1NC(=O)/C2=C\C(=O)c1cccs1	98*	-9	24	8	97*
O=C1C=C(c2ccccc2)C[C@H](c2cccs2)[C@H]1n1nnc([N+](=O)[O-])n1	100*	19	62*	6	59
Cc1csc(NC(=O)CSc2ccc(-c3ccccn3)nn2)n1	5	63*	-4	6	5
CCOC(=O)CN1C(=O)SC(=Cc2ccc(OC)c([N+](=O)[O-])c2)C1=O	-4	.	.	.	5
S=c1nc[nH]c2nc[nH]c12	-3	5	76*	2	5
CC(C)(C)n1[nH]c2c3c(ccc2c1=O)C(=O)c1ccccc1C3=O	61	10	-6	8	75
O=C(c1cc(-n2cccn2)ccn1)N1CCC(O)CC1	.	-15	.	.	.
CC(C)NC(=O)C[C@@H]1Sc2ccc(C(F)(F)F)cc2NC1=O	.	-20	.	.	.
Cc1cccc(NC(=O)c2onc3c2CCCC3)n1	3	-5	48	-4	0
O=C(c1ccc(Cl)cc1)N1C2CCC1CC(S(=O)(=O)c1ccccc1)C2 (stereo unspecified)	.	-6	.	.	.
S=C(Nc1ccccc1)c1ccccn1	0	72*	-6	-3	-5
CCOc1ccc(N/C(SCc2cccc([N+](=O)[O-])c2)=C(/C#N)C(N)=O)cc1	9	9	7	2	6
Cc1ccc(N2C(=O)c3cccc4c(N5CCN(C)CC5)ccc(c34)C2=O)c2cccnc12	0	-14	1	-81	0
O=[N+]([O-])c1cc(C=Nn2c(-c3ccncc3)n[nH]c2=S)ccc1Cl	.	-4	.	.	.
Cn1c(O)c(C=Nc2ccc(N3CCOCC3)cc2)c(=O)n(C)c1=S	-7	-9	-1	-40	4
CC(=NN(Cc1ccccc1)c1ccccc1)c1ccncc1	8	24	.	.	4
COc1ccc(Cl)cc1NC(=O)CCN1C(=O)NC(C)(C)C1=O	2	-4	.	-1	4
CCOc1cc(/C=C2\CN(CC)C/C(=C\c3ccc(O)c(OCC)c3)C2=O)ccc1O	-12	-6	57*	-8	-2
COc1ccc(-c2[nH]n(-c3ccc([N+](=O)[O-])cc3)c(=O)c2C=NCc2ccc(F)cc2)cc1	-12	4	-7	81*	-6
c1cc2c(cc1CNc1nc(N3CCOCC3)nc(N3CCOCC3)n1)OCO2	.	0	.	.	.
O=C(NN=Cc1cn(-c2ccccc2)nc1-c1ccc(F)cc1)c1ccc(Br)o1	-20	-9	.	.	-36
Nc1ccccc1-c1n[nH]c(-c2ccccn2)n1	.	107*	.	.	.
O=C(Nc1nnc(C2CCCO2)o1)C1COc2ccccc2O1 (stereo unspecified)	.	75*	.	.	.
SMILES	ugtP null kill	SSB-PriA inh	BJeLR lethal	MazEF act	Sa RN4220 lethal
C=C(C)C(=O)Oc1ccc(N=Nc2ccc(C)cc2)ccc1=O	100*	32	.	-5	0
CCCCn1c(=O)c(C(=O)Nc2ccccc2C)c(O)c2ccccc21	16	-13	2	9	5
Nc1c(C(=O)Nc2ccc(S(=O)(=O)N3CCCC3)cc2)sc2nc3cc4c(cc3cc12)CCC4	-1	1	7	57*	5
COc1ccc(CN2CCN(C(C)C(=O)N(C)Cc3cccc(F)c3)CC2)cc1OC (stereo unspecified)	1	52*	0	3	1
O=c1c2ccccc2n2c(-c3ccc(F)cc3)nnc2n1Cc1ccccc1	-1	-12	12	2	5
O=C1CC(c2ccccc2F)C(=O)N1 (stereo unspecified)	.	42*	.	.	.
O=c1cnnc(N/N=C/c2ccccn2)[nH]1	.	.	63*	8	.
CCCCN1CC(=O)N2[C@H]3c4cc(Br)ccc4OC[C@@H]3[C@H](C(=O)OCC)[C@]2(C)C1=O	.	-16	.	8	.
Cc1cc(C)c(C#N)c(SCC(=O)c2cccs2)n1	-5	-10	2	109*	5
CC(C)c1ccc2c(c1)C1(NN=C(c3ccccc3)S1)C(=O)N2 (stereo unspecified)	98*	5	16	-3	94*
O=C(/C=C/c1ccccc1)Oc1cccc(C(=S)N2CCOCC2)c1	.	3	-6	3	.
CN(CCCCCCCCC(=O)C=NO)Cc1ccccc1	8	-8	.	.	1
CC1CN(c2nc3ccccc3cc2-c2ccccc2)CC(C)O1 (stereo unspecified)	91*	-55	-5	0	-7
C(=N\Nc1nc2ccccc2[nH]1)/c1ccccn1	.	.	54*	0	.
CN(C)CCCNCCCNC(=O)c1ccncc1	1	-7	-1	2	-1
CN(CC(=O)Nc1ccc(Cl)c(C(F)(F)F)c1)CC(=O)NC1CCCCC1	-10	-6	.	-8	3
O=C(NCc1ccccn1)C1CC(=O)N(C2CCCC2)C1 (stereo unspecified)	-4	2	11	-1	5
CCOC(=O)CC1=C(C(=O)OCC)C2(C(=O)Nc3ccccc32)C(C#N)=C(N)O1 (stereo unspecified)	44	-21	3	-2	53
CCOc1ccc(CNC(=O)CCCC(=O)n2nc(C)c3ccccc32)cc1	-3	-5	2	-7	-4
Oc1ccc(/C=N/N2CCCCC2)c(O)c1	.	.	7	5	.
O=S(=O)(Nc1ccccc1)c1ccc(-c2cnc(C3CC3)o2)cc1	-2	-4	37	3	51
COC(=O)N/N=C\c1ccc(-c2cc(Cl)c(Cl)cc2Cl)o1	.	.	-6	55*	.
CCOc1ccc(OCc2cccc(C(=O)O)c2)cc1	23	0	55*	1	4
CCCn1c(=O)c(C(=O)Nc2ncccc2C)c(O)c2ccccc21	12	-14	0	11	30
O=C(NCCn1ccnc1-c1ncccn1)C1CC(=O)N(c2ccc(F)cc2)C1 (stereo unspecified)	.	116*	.	.	.
COc1cccc(S(=O)(=O)N(C)C[C@H]2OCc3cn(nn3)CCCC(=O)N([C@H](C)CO)C[C@@H]2C)c1	.	.	.	5	.
NS(=O)(=O)c1ccc(N2N=C(c3ccc(Br)cc3)CC2c2ccc(F)cc2)cc1 (stereo unspecified)	45	-30	4	-3	98*
